Hits are enriched below; roughly 2.6% of the tested compounds scored in any of these assays.
HBB splicing: hemoglobin beta splicing modulation | hit rate 0.06% among 65,000 | AID 925 | HBB splicing reporter cell assay, activation; EGFP reporter with mutant IVS2-654 intron; response scale: normalised to 500 nM splice-correcting PNA | Potency, µM (top dose mostly 46.1 µM), for inactives: at the top dose activation, usual class: activators; note: potency is the fitted concentration of half-maximal effect; 0% is about no effect
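Compounds were applied for 2 days to HeLa EGFP-654 cells, 500/well in Optimem with 2% FCS. The reporter's EGFP is disrupted by mis-splicing of beta-globin intron IVS2-654. Readout: summed well GFP fluorescence from 488 nm laser scanning; reference was 500 nM antisense […] 654 PNA.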
FLuc inh: inhibitors of firefly luciferase | P08659 | purified firefly luciferase, luminescence, 8 min | Potency, µM (series often up to 57.1 µM), for inactives: top-dose activity change, negative = inhibition, hits mostly inhibitors | hit rate 2.2% among 72,000; note: potency is the fitted concentration of half-maximal effect; % is set by controls: 0 for no effect and ±100 for the full control effect; nearly all actives have a fitted effect of over 40% in size
Target sequence (P08659 whole entry, looked up): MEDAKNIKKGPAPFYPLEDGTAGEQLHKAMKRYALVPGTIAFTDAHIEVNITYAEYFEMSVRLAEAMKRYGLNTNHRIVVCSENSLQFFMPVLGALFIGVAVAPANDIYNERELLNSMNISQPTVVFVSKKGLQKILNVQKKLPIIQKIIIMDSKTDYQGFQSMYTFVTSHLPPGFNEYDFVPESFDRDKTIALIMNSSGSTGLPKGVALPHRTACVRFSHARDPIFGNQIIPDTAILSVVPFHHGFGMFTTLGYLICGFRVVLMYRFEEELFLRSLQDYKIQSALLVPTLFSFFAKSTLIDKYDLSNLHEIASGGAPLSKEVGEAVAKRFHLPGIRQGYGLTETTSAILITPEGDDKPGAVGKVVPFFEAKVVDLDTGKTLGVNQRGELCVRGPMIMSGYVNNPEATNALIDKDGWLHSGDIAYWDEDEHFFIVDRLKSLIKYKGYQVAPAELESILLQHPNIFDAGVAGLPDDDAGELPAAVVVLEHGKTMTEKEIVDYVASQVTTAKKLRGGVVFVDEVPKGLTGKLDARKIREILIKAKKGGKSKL
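Substrate buffer containing 10 uM ATP (pH 7.2 imidazole, Mg2+, KCl, detergent, BSA) is dispensed, compound pinned in, then luciferase/luciferin detector mix added. After 8 min at ambient temperature, light output is measured.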
PK Bst: alters activity of Bacillus stearothermophilus pyruvate kinase; purified pyruvate kinase, luminescence ATP production; ribose 5-phosphate activator present at AC10; Potency, µM; hit rate 1.2% among 51,000; AID 361; in the data active = potency below about 11 µM; inconclusive = mostly about 12 µM to 25 µM;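 the screen sought inhibitors and activators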;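 note: potency is the fitted concentration of half-maximal effect; scaled between full activation by ribose 5 phosphate and full inhibition by luteolin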
GFP derepression: derepresses silenced GFP locus in mouse C127i cells; Potency, µM (doses to about 46.1 µM), for inactives: top-dose GFP derepression (activation); hit rate 0.09% among 68,000; mouse C127i GFP locus derepression, cytometry, 30 h; note: % of control where 0% means no effect
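Derepression screen: silenced CMV-GFP reporter in murine C127i cells, 30 h compound incubation at 37 C, washed cells imaged by laser-scanning cytometer to enumerate GFP-expressing objects of 20 to 120 um.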
* hit, by the source's call; i = inactive; u = inconclusive; x = no result given; ! = not confirmed by another sample; [ ] = dose if it differs, or a comment. Unless noted, calls come from the whole dose curve; as a rule, active = well fitted curve in the direction sought with a large enough effect; inconclusive = small, poorly fitted or top-dose-only effect, or another doubt; inactive = no such curve, though single readings can be large; an effect the other way counts as inactive or inconclusive.

SMILES | HBB splicing | FLuc inh | PK Bst | GFP derepression
O=C(c1cc(-c2ccc3c(c2)OCO3)on1)N1CCOCC1 | 1% | 7.9µM* | u | 0%
O=C(c1ccc(N2CCOCC2)cc1)c1cccs1 | x | 10µM* | u | 0%
O=C(NCc1nc2ccccc2[nH]1)c1cc2ccccc2oc1=O | -3% | 0% | >57 | 1%
COC(=O)c1ccccc1NC(=O)COC(=O)c1cccnc1 | x | -3% | >57 | 2%
C[C@@H]1CCCN(CP(=O)(c2ccccc2)c2ccccc2)C1 | 3%[9.22 µM] | 2%[11.4 µM] | x | 2%[9.22 µM]
c1ccc2c(N3CCCCC3)nc(N3CCCC3)nc2c1 | 2% | 4% | >57 | 8%
C[C@@H](/C=C\c1cccc(Oc2ccc(F)cc2)c1)N(O)C(N)=O | 0% | -2% | x | -1%
O=C(CSc1nnnn1-c1ccc(Cl)cc1)NC(=O)Nc1ccc2c(c1)OCCO2 | -2% | 2.5µM* | >57 | -1%
COc1cccc(-c2nn(C)c3sc(C(=O)N4CCN(c5ccccn5)CC4)cc23)c1 | -2% | -1% | 7.3* | 6%
O=C(/C=C\Nc1cccc(F)c1)c1ccc2c(c1)OCO2 | -4%[0.0738 µM] | 0.4µM* | x | 0%
O=C(Nc1ccc2c(c1)nc1n2CCSC1)c1ccco1 | -1%[0.369 µM] | 6.3µM* | 4.6* | -2%
COc1ccc(-c2cc(O)cc(O)c2)cc1 | 1% | 16µM* | u | -3%
COC(=O)C/C=C\[C@@H](C)[C@@H](/C=N\OC[C@@H](O)COCc1ccco1)NS(=O)(=O)c1ccc(C)cc1 | 1%[9.22 µM] | 1%[11.4 µM] | x | x
Cc1cc2nc(-c3cccnc3SCC(=O)NCc3ccco3)[nH]c2cc1C | x | 4µM* | 3.9* | 6%
O=c1c2ccccc2sn1-c1cc(S(=O)(=O)N2CCOCC2)ccc1N1CCOCC1 | 0%[57.5 µM] | 13µM* | >57 | -3%
Cc1nc2scc(-c3cccs3)c2c(=O)o1 | 0%[9.22 µM] | -1% | x | -2%
Cc1cc(C(=O)Nc2cccc(C(=O)O)c2)oc1C | -1% | 16µM* | i | 2%
COC(=O)c1ccc(OCC(=O)c2ccc(O)cc2O)cc1 | 6%[1.84 µM] | 13µM* | x | 8%
O=C(Nc1nc2c(Cl)cccc2s1)c1ccc(Br)o1 | 4%[1.84 µM] | -11% | >57 | -2%
Cc1cccc(N=c2oc3cc(O)ccc3cc2C(N)=O)c1 | -1% | -15% | x | 1%
CC[C@@H](C)[C@H]1O[C@]2(CC[C@@H]1C)C[C@@H]1C[C@H](C/C=C(/C)[C@H](O[C@@H]3C[C@H](OC)[C@H](O[C@@H]4C[C@H](OC)[C@@H](O)[C@H](C)O4)[C@H](C)O3)[C@@H](C)/C=C\C=C3CO[C@@H]4[C@H](O)C(C)=C[C@@H](C(=O)O1)[C@]34O)O2 (tested in a mixture with another compound) | x | -1% | x | 1%
COc1cc(/C=c2\sc3nc(-c4ccncc4)nn3c2=O)ccc1OC(C)=O | -1% | 3.2µM* | x | 2%
Cc1cccc(NC(=O)c2cc3ccccc3o2)c1 | 0%[57.5 µM] | 13µM* | u | -1%
Cc1cc(NC(=O)CSc2ccc(-c3nc4cc(C)c(C)cc4[nH]3)cn2)no1 | 2% | 0.32µM* | i | u
COC(=O)c1ccc(C(/C=C/[C@@H](C)C(=O)N(C)C)NC(=O)OCc2ccccc2)cc1 (stereo partly specified) | 0% | x | x | x
SMILES | HBB splicing | FLuc inh | PK Bst | GFP derepression
CCCOc1ccc(-c2nc(C#N)c(N3CCN(CC)CC3)o2)cc1 | 4%[0.369 µM] | -2% | 5.8* | 0%
O=C1CC(Sc2nnnn2C2CCCCC2)C(=O)N1c1ccccc1 (stereo unspecified) | 0% | 16µM* | x | -9%
O=C(c1ccc2c(c1)OCCO2)C1CCN(S(=O)(=O)c2ccc(F)cc2)CC1 | x | 0% | 10* | -3%
CC(C)Cc1cc(C(=O)Nc2cc(Cl)ccc2Cl)no1 | 0% | 2% | x | x
c1cncc(-c2nnc(-c3ccco3)o2)c1 | x | -3% | >57 | -1%
CC(=O)N1CCc2cc(S(=O)(=O)NCCC(=O)Nc3cc(C)cc(C)c3)ccc21 | 0% | 2% | >57 | 1%
Clc1cccc(C=NC=Nc2cccc(Cl)c2)c1 | x | 2µM* | x | 1%
COC(=O)c1sccc1NC(=O)c1ccc2c(c1)OCO2 | 0% | -5% | x | -2%
CCCC(=O)N(C)c1nnc(-c2ccc(OC)cc2)s1 | x | 16µM* | i | 3%
Cc1ccccc1-n1c(C)nnc1SCc1nc2ccccc2s1 | 1% | 20µM* | x | -1%
O=C(CC(Nc1ccc(F)cc1)C(=O)O)c1ccccc1 (stereo unspecified) | 4% | 7.9µM* | u | 1%
N#Cc1nc(-c2ccc(Cl)cc2)oc1N1CCCCC1 | x | 2%[25.5 µM] | 5.1* | 0%[20.6 µM]
CCc1ccc(NC(=O)c2noc3c2CCCCC3)cc1 | 1% | -22% | >57 | -1%
Cc1cc(C)n(CCc2nc3c4ccccc4nc(SCc4ccc(C#N)cc4)n3n2)n1 | -3% | 0% | >57 | -1%
c1ccc(CN2CCN(c3nc(-c4ccccc4)nc(-n4ccnc4)n3)CC2)cc1 | -1% | 2% | 4.4* | 0%
O=C(Nc1nnc(CCN2CCCCC2)s1)C1CCCCC1 | 0% | -12% | >57 | 3%
O=C(Nc1ccc(N2CCCCC2)cc1)c1ccc(F)cc1 | 0%[57.5 µM] | 4µM* | x | -2%
CCc1nnc(NC(=O)Nc2ccccc2OC)s1 | 4% | -3% | x | 5%
Cc1ccc(S(=O)(=O)NCc2ccco2)cc1C | -1%[9.22 µM] | 0% | x | 0%

From PubChem
